High-throughput results from PubChem.
TIM10 inh: growth inhibitors of TIM10 yeast strain | inhibition, % at 10 µM | S. cerevisiae TIM10 strain growth, BacTiter-Glo luminescence, 24 h | 330,000 compounds, 1.4% hits;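 active = inhibition of 40% or more at the single tested concentration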;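 also: wild-type TIM10 isogenic control strain grown at permissive 25 °C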
tim10-1 inh: inhibits growth of tim10-1 mutant yeast; AID 463190; S. cerevisiae tim10-1 ts strain growth, BacTiter-Glo, 24 h; inhibition, % at 20 µM; 330,000 compounds, 2.2% hits;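 active = inhibition of at least 40%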;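 also: mutant grown at 25 °C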
NALP1 yeast inh: blocks the NALP1 inflammasome reconstituted in yeast. inhibition, % at 10 µM. 280,000 compounds, 0.61% hits. S. cerevisiae NALP1/ASC/caspase-1 growth, X-gal OD620, 72 h. AID 2071; in the data active = inhibition mostly above about 24%, no sharp cut-off; inactive = mostly below about 32%
tim23-1 inh: tim23-1 yeast growth inhibition; S. cerevisiae tim23-1 growth, BacTiter-Glo luminescence, 24 h; inhibition, % at 20 µM; 330,000 compounds, 1.3% hits;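 active = growth inhibition of the mutant yeast at or above 50%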;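 also: temperature-sensitive mutant grown at 25 °C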
NLRP3 yeast inh: inhibitors of NALP3 inflammasome in yeast. Yeast reconstituted NLRP3/ASC/caspase-1, beta-gal luminescence, 24 h. inhibition, % at 10 µM. 330,000 compounds, 0.39% hits;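 active = inhibition of 50% or more; inactive = inhibition below 50%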
V-ATPase pHluor: alters yeast V-ATPase proton transport; S. cerevisiae, pHLuorin cytosolic pH fluorescence; response, % at 10 µM; 350,000 compounds, 0.37% hits; in the data active = response mostly above about 7.3%, no sharp cut-off; inactive = mostly below about 5.4%; also: actives read high
tim10-1 conf: confirmation of tim10-1 mutant yeast growth inhibitors. S. cerevisiae tim10-1 ts strain growth, BacTiter-Glo, 24 h. shares compounds with tim10-1 inh. 7,400 compounds, 56% hits. AID 463213. inhibition, % at 20 µM;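 active = inhibition of yeast growth at or above a set limit in either of two repeat tests at 20 µM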;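 also: tim10-1 mutant grown at permissive 25 °C to find synthetic lethal compounds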
A number is an active result. In the library only some 4.2% were active in any assay of this set; here they are far more common.

Screening O=C(NC(=S)Nc1cccc(C(F)(F)F)c1)c1csnn1 returned TIM10 inh inactive, tim10-1 inh 52, NALP1 yeast inh inactive, tim23-1 inh inactive, NLRP3 yeast inh inactive, V-ATPase pHluor inactive and tim10-1 conf 36.
`OCCN1CCN(CC/C=C2/c3ccccc3Sc3ccc(Cl)cc32)CC1` gave TIM10 inh inactive, tim10-1 inh 44, tim23-1 inh inactive, NLRP3 yeast inh inactive, V-ATPase pHluor inactive and tim10-1 conf inactive.
Screening N=C(N)c1ccc(/C=C/c2ccc(C(=N)N)cc2O)cc1 returned TIM10 inh inactive, tim10-1 inh 56, NALP1 yeast inh inactive, tim23-1 inh inactive, NLRP3 yeast inh inactive, V-ATPase pHluor inactive and tim10-1 conf 70.
Cc1cc2ccccn2c1C(=O)c1ccc(F)cc1 was read as TIM10 inh inactive, tim10-1 inh inactive, NALP1 yeast inh inactive, tim23-1 inh inactive, NLRP3 yeast inh inactive and V-ATPase pHluor inactive.
Cc1oc(-c2ccc(Cl)cc2)nc1CS(=O)CC(=O)NC1CCCCCC1 (centres undefined) was read as TIM10 inh inactive, tim10-1 inh inactive, NALP1 yeast inh inactive, tim23-1 inh inactive, NLRP3 yeast inh inactive and V-ATPase pHluor inactive.
Screening CCOC(=O)Cn1cc(/C=C/[N+](=O)[O-])c2ccccc21 returned TIM10 inh inactive, tim10-1 inh inactive, NALP1 yeast inh inactive, tim23-1 inh inactive, NLRP3 yeast inh inactive and V-ATPase pHluor inactive.
`O=C(/C=C/c1ccccc1)Nc1scc(-c2ccccc2)c1C(=O)O` gave NALP1 yeast inh inactive and V-ATPase pHluor inactive.
Screening COc1ccc(-c2csc(NC(=O)C3COc4ccccc4O3)n2)cc1OC (centres undefined) returned TIM10 inh inactive, tim10-1 inh 43, NALP1 yeast inh inactive, tim23-1 inh inactive, NLRP3 yeast inh inactive, V-ATPase pHluor inactive and tim10-1 conf inactive.
O=C(Cc1ccc2c(c1)OCCO2)Nc1cc(C(F)(F)F)ccc1N1CCOCC1 was read as TIM10 inh inactive, tim10-1 inh 41, tim23-1 inh inactive, NLRP3 yeast inh inactive, V-ATPase pHluor inactive and tim10-1 conf inactive.
Screening COc1ccc(N2CCN(Cc3nc(N)nc(N4CCCc5ccccc54)n3)CC2)cc1 returned TIM10 inh inactive, tim10-1 inh 40.4, NALP1 yeast inh inactive, tim23-1 inh inactive, NLRP3 yeast inh inactive, V-ATPase pHluor inactive and tim10-1 conf inactive.
For CCOC(=O)Cc1csc2nc3sc(C)c(C)c3c(=O)n12 the results were TIM10 inh inactive, tim10-1 inh 43.2, NALP1 yeast inh inactive, tim23-1 inh inactive, NLRP3 yeast inh inactive, V-ATPase pHluor inactive and tim10-1 conf inactive.
Screening Cn1ncc2c(Nc3ccc(Br)cc3)nc(Nc3ccc(Br)cc3)nc21 returned TIM10 inh inactive, tim10-1 inh 57, NALP1 yeast inh inactive, tim23-1 inh inactive, NLRP3 yeast inh inactive, V-ATPase pHluor inactive and tim10-1 conf 28.
Screening O=C1OC(c2ccccc2)(c2ccc3cc(O)ccc3c2)c2ccccc21 (centres undefined) returned V-ATPase pHluor inactive.
`COC(=O)C(C)Oc1ccc(-c2nccc(-c3ccccn3)n2)cc1` (centres undefined) gave TIM10 inh inactive, tim10-1 inh inactive, NALP1 yeast inh inactive, tim23-1 inh inactive, NLRP3 yeast inh inactive and V-ATPase pHluor inactive.
For COc1ccc(-n2cc3c(-c4cccc(Br)c4)nnc(C)c3n2)cc1 the results were TIM10 inh inactive, tim10-1 inh 46.2, NALP1 yeast inh inactive, tim23-1 inh inactive, NLRP3 yeast inh inactive, V-ATPase pHluor inactive and tim10-1 conf inactive.
For COc1cc(CN2CCc3ccccc3C2)ccc1O the results were TIM10 inh inactive, tim10-1 inh inactive, NALP1 yeast inh inactive, tim23-1 inh inactive, NLRP3 yeast inh inactive and V-ATPase pHluor inactive.
ClC(CCN1CCN(Cc2ccccc2)CC1)c1ccccc1 (centres undefined) was read as TIM10 inh inactive, tim10-1 inh inactive, tim23-1 inh inactive, NLRP3 yeast inh inactive and V-ATPase pHluor inactive.
`C/C(=N\NC(=S)Nc1ccc(C)c(C)c1)c1ccc(N2CCOCC2)cc1` gave TIM10 inh inactive, tim10-1 inh 41, NALP1 yeast inh inactive, tim23-1 inh inactive, NLRP3 yeast inh inactive, V-ATPase pHluor inactive and tim10-1 conf inactive.
`Cc1cc(C)cc(NC(=O)COC(=O)Cn2cnc3c2c(=O)n(C)c(=O)n3C)c1` gave TIM10 inh inactive, tim10-1 inh inactive, tim23-1 inh inactive, NLRP3 yeast inh inactive and V-ATPase pHluor inactive.
For COc1ccc(C(=O)NNC(=O)c2cccs2)cc1S(=O)(=O)N1CCOCC1 the results were TIM10 inh inactive, tim10-1 inh inactive, tim23-1 inh inactive, NLRP3 yeast inh inactive and V-ATPase pHluor inactive.
For COc1ccc(N(C(=O)CCl)C(C(=O)NC2CCCCC2)c2cccnc2)cc1 (centres undefined) the results were TIM10 inh inactive, tim10-1 inh 41, NALP1 yeast inh inactive, tim23-1 inh inactive, NLRP3 yeast inh inactive, V-ATPase pHluor 15 and tim10-1 conf 32.
For CSc1nccc(NC(=O)c2cccc(Br)c2)n1 the results were TIM10 inh inactive, tim10-1 inh inactive, NALP1 yeast inh inactive, tim23-1 inh inactive, NLRP3 yeast inh inactive and V-ATPase pHluor inactive.
Screening CSC1=NC(C)(C)C=C(/C=C/c2ccc(Cl)cc2)N1 returned TIM10 inh inactive, tim10-1 inh 43, NALP1 yeast inh inactive, tim23-1 inh inactive, NLRP3 yeast inh inactive, V-ATPase pHluor inactive and tim10-1 conf inactive.
`COc1ccccc1-c1cc2ccccc2[nH]1` gave TIM10 inh inactive, tim10-1 inh 51, NALP1 yeast inh inactive, tim23-1 inh inactive, NLRP3 yeast inh inactive, V-ATPase pHluor inactive and tim10-1 conf 33.
Screening Cc1cc2nnc(SCc3ccc4c(c3)OCO4)n2c2ccccc12 returned V-ATPase pHluor inactive.
Screening CCOc1ccc2nc(N/C(N)=N/C(=S)Nc3cccc(C)c3)nc(C)c2c1 returned TIM10 inh inactive, tim10-1 inh inactive, NALP1 yeast inh inactive, tim23-1 inh inactive, NLRP3 yeast inh inactive and V-ATPase pHluor inactive.
COc1cc(Cl)ccc1OCc1cc(C(=O)N2CCN(C)CC2)no1 was read as TIM10 inh inactive, tim10-1 inh inactive, NALP1 yeast inh inactive, tim23-1 inh inactive, NLRP3 yeast inh inactive and V-ATPase pHluor inactive.
`COCC(C)NC(=O)c1nn(Cc2ccccc2)c(=O)c2ccccc12` (centres undefined) gave TIM10 inh inactive, tim10-1 inh inactive, NALP1 yeast inh inactive, tim23-1 inh inactive, NLRP3 yeast inh inactive and V-ATPase pHluor inactive.
